Sampled rows, rich in hits. Any-hit rate of the full collection: about 2.2%.
MOR-DOR ag: agonists of human mu-delta opioid receptor heterodimerization; cells, OPRM1-OPRD1 heterodimerization, luminescence; activation, % at 9.3 µM; 0.3% of 340,000 active; AID 504326; in the data active = activation above about 18%
Target sequence (P35372 whole entry, looked up): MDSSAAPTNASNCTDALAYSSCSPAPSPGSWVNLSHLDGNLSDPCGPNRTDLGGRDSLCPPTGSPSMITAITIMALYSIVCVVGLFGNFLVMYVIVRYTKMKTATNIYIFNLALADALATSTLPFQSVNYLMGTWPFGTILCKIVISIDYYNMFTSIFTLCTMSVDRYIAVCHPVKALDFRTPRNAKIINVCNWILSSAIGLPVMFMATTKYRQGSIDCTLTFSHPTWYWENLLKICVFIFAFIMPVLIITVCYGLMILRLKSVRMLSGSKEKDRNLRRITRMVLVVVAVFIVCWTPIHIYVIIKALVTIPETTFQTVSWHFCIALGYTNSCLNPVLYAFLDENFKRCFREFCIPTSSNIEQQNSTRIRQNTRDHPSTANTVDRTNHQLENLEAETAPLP
Target sequence (P41143 whole entry, looked up): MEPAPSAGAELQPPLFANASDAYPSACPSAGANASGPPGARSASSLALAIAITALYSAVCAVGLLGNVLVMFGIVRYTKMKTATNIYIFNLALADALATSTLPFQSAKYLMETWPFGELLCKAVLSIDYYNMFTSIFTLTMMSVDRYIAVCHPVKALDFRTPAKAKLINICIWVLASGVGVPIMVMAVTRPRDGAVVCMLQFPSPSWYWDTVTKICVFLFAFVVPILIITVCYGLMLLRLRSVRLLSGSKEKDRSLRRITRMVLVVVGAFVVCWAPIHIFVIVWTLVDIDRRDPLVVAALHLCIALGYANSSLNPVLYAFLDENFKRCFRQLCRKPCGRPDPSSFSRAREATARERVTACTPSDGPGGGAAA
HTR5A inv ag: HTR5A inverse agonism, opioid heterodimer counter-screen; P47898; HTR5A cell line, luminescence; inhibition, % at 9.3 µM; 0.083% of 340,000 active; AID 504634; in the data active = inhibition mostly above about 23%, no sharp cut-off; inactive = mostly below about 18%
MOR-DOR inv ag: mu-delta opioid heterodimer inverse agonism; P35372+P41143; cell-based MOR-DOR heterodimer luminescence; inhibition, % at 9.3 µM; 0.21% of 340,000 active; AID 504357; in the data active = inhibition above about 22%, passing the limit was not always enough
sPLA2-III inh: Blocks human group III sPLA2 activity | Q9NZ20 | QFRET BODIPY PC-A2 liposome hydrolysis, fluorescence | inhibition, % at 12.2 µM | 0.56% of 370,000 active | AID 743126;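 active = inhibition above mean plus 3 SD of compounds lying within the high and low control bounds, cut at about 19% in these data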
HTR5A ag ctr: activates human HTR5A in OPRM1-OPRD1 agonist counter-screen. P47898. HTR5A agonist assay, luminescence, cell-based. activation, % at 9.3 µM. 0.61% of 340,000 active. AID 504692; in the data active = activation mostly above about 9.5%, no sharp cut-off; inactive = mostly below about 7.6%
m5-HT2A agonist: agonists of mouse serotonin 5-HT2A receptor (HTR2A); activation, % at 7.6 µM; CHO-K1 mHTR2A beta-arrestin complementation, luminescence; percent of 30 µM serotonin response; AID 624169; P35363; 0.66% of 360,000 active;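 active = activation above a run cutoff, the mean activation of all tested compounds plus 3 SD, cut at about 14% in these data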
Large screens that a line does not name were inactive.

Cc1ccc2nc(-c3ccccc3)cc(C(=O)Nc3cccnc3)c2c1	HTR5A ag ctr 13
CC1=C(C(=O)Nc2ccccc2)C(c2ccncc2)C(C#N)=C(SCC(=O)NC2CC2)N1 (stereo unspecified)	none
O=C1CCC[C@H]2C[C@H](NCc3cccc(Cl)c3)CC[C@]23CCCN13	none (no result: MOR-DOR ag, HTR5A inv ag, MOR-DOR inv ag, HTR5A ag ctr, m5-HT2A agonist)
O=C(CC1C=CCC1)OCCN1CCN(C2CN(Cc3cn(Cc4ccccc4Cl)nn3)S(=O)(=O)C2)CC1 (stereo unspecified)	none (no result: MOR-DOR ag, HTR5A inv ag, MOR-DOR inv ag, HTR5A ag ctr, m5-HT2A agonist)
CCOC(=O)C1=C(O)/C(=C/c2ccc(CNC(=O)C(=O)Nc3ccc(C)cc3)o2)N=C1C	HTR5A ag ctr 14
O=C(CN1C(=O)/C(=C/c2ccccc2)SC1=S)NC1C=CS(=O)(=O)C1 (stereo unspecified)	HTR5A ag ctr 12
COC(=O)[C@]12C[C@H](CC(=O)N3CCN(C(=O)c4ccco4)CC3)C(=O)N(Cc3ccco3)C1=C[C@H](C(C)C)O[C@@H]2C1CC1	none (no result: MOR-DOR ag, HTR5A inv ag, MOR-DOR inv ag, HTR5A ag ctr, m5-HT2A agonist)
CCOC(=O)[C@]12CCCCC/C=C\1N(Cc1ccc(OC)cc1)C(=O)[C@H]2CC(=O)NCCCCc1ccccc1	none (no result: MOR-DOR ag, HTR5A inv ag, MOR-DOR inv ag, HTR5A ag ctr, m5-HT2A agonist)
C/C=C(\C)CN1CCC(n2nccc2NC(=O)CCCc2ccccc2)CC1	HTR5A ag ctr 12
CN1CCN(c2ccccc2NC(=O)c2ccc(-c3cccc(Cl)c3)o2)CC1	MOR-DOR ag 62
COC(=O)c1cc(-c2cccc(OC(F)(F)F)c2)c(=O)n2c1CCC2	none (no result: MOR-DOR ag, HTR5A inv ag, MOR-DOR inv ag, HTR5A ag ctr, m5-HT2A agonist)
CCCN(C(=O)c1cccc(S(=O)(=O)N2CCN(C)CC2)c1)c1c(N)n(Cc2ccccc2)c(=O)[nH]c1=O	none
CCCC1CCC(=NNS(=O)(=O)c2ccc(C)c([N+](=O)[O-])c2)CC1 (stereo unspecified)	HTR5A ag ctr 13
Cc1ccc(C(=O)COC(=O)CN2C(=O)C3CC=CCC3C2=O)cc1C (stereo unspecified)	none (no result: MOR-DOR ag, HTR5A inv ag, MOR-DOR inv ag, HTR5A ag ctr)
COC(=O)C1CN(CCc2ccccc2)CCS(=O)(=O)N1Cc1ccc(C(F)(F)F)cc1 (stereo unspecified)	none (no result: MOR-DOR ag, HTR5A inv ag, MOR-DOR inv ag, HTR5A ag ctr, m5-HT2A agonist)
CC1CN(N=Cc2ccc([N+](=O)[O-])o2)C(=N)O1 (stereo unspecified)	HTR5A ag ctr 8.2
CC(=O)Nc1nc2n(n1)C(c1ccccc1)C=C(c1ccccc1)N2 (stereo unspecified)	HTR5A inv ag 32 (no result: sPLA2-III inh)
CCN(CC)c1ccc(NC(=O)Nc2cccc(C(C)=O)c2)cc1	HTR5A ag ctr 13
Brc1ccc2nc(-c3ccc(CN4CCC5(CC4)CNc4ccccc45)cc3)c(-c3ccccc3)nc2c1	none (no result: MOR-DOR ag, HTR5A inv ag, MOR-DOR inv ag, HTR5A ag ctr, m5-HT2A agonist)
CCCn1ncc(CN2CCC(n3nccc3NC(=O)c3ccccc3OC)CC2)c1C	none
CN(CCNC(=O)C1CCN(c2ncnc3c2nc2n3CCCCC2)CC1)Cc1ccccc1	HTR5A ag ctr 11
CCCCOC(=O)Nc1ccc(N2CCCCC2)cc1	HTR5A ag ctr 9.6
CCN1CCCC1CNCc1cc(OC)c(OC)c(OC)c1 (stereo unspecified)	none
COC(=O)N1C[C@H](OCc2ccccc2)[C@H]2C[C@@H]1c1ccccc1O2	none (no result: MOR-DOR ag, HTR5A inv ag, MOR-DOR inv ag, HTR5A ag ctr, m5-HT2A agonist)
O=C1C2=C(c3ccccc31)[N+](=O)[C@@H]1CCCC[C@@H]1N2[O-]	MOR-DOR inv ag 46
COc1ccc(-c2cc(C(=O)NNC(=S)NC(=O)c3c(-c4ccccc4)noc3C)[nH]n2)cc1	sPLA2-III inh 24
CCCCC1(C)OC(=O)C(=Cc2ccc(N(C)C)cc2)C(=O)O1 (stereo unspecified)	m5-HT2A agonist 20
CN(Cc1ccco1)C(=O)CN1C(=O)C2(OCCCO2)c2ccccc21	none (no result: MOR-DOR ag, HTR5A inv ag, MOR-DOR inv ag, HTR5A ag ctr, m5-HT2A agonist)
O=C1CC(C(=O)O)S/C(=N\NC(=O)c2ccccc2)N1 (stereo unspecified)	HTR5A ag ctr 12
COc1cccc2cc(-c3nnc(SCC(=O)Nc4nc(C)cs4)n3C)oc12	m5-HT2A agonist 25
Cc1ccc(C(=O)Sc2cccccc2=O)cc1	HTR5A inv ag 34, MOR-DOR inv ag 40
CCOc1cc(C(c2c(C)[nH][nH]c2=O)c2c(C)[nH][nH]c2=O)ccc1OCc1ccc([N+](=O)[O-])cc1	HTR5A ag ctr 11
COc1ccc(N=Cc2ccccc2O)cc1	none
CC(=O)c1cccc(NC(=O)c2cc(-c3ccc(F)cc3)on2)c1	HTR5A ag ctr 10
O=C(NCc1ccco1)C1CCN(S(=O)(=O)c2cccc3cccnc23)CC1	none
CCOC(=O)C1CCN(CC(O)COCc2ccc(Cl)cc2)CC1 (stereo unspecified)	HTR5A ag ctr 12
O=C(NC1CCCCN(Cc2ccc(Cl)cc2)C1=O)c1cccc(F)c1 (stereo unspecified)	none (no result: MOR-DOR ag, HTR5A inv ag, MOR-DOR inv ag, HTR5A ag ctr, m5-HT2A agonist)
COC(=O)[C@]12C[C@H](CC(=O)NCCC(C)C)C(=O)N(Cc3ccc(Cl)cc3Cl)C1=C[C@H](C1CCCC1)O[C@@H]2C	none (no result: MOR-DOR ag, HTR5A inv ag, MOR-DOR inv ag, HTR5A ag ctr, m5-HT2A agonist)
Cc1cc(NC(=O)CN2CCN(S(=O)(=O)c3ccc4ccccc4c3)CC2)no1	HTR5A ag ctr 10
O=C(O)c1ccc(N=N/C(=N\Nc2ccc(C(=O)O)cc2)c2ccccc2)cc1	HTR5A inv ag 35, MOR-DOR inv ag 31
C[C@H]1C[C@@H]2[C@H]([C@@H](O)C[C@@]3(C)[C@H]2CC[C@]3(O)C(=O)CO)[C@@]2(C)C=CC(=O)C=C12	m5-HT2A agonist 18
COc1cccc(NC(=O)CSc2nnc(-c3cccs3)n2C)c1	HTR5A ag ctr 10
CCc1ccc(NC(=O)CSc2n[nH]c(=O)n2C2CC2)cc1	none
CCC(C#Cc1ccccc1)NCc1ccc(OC)cc1OC (stereo unspecified)	none (no result: MOR-DOR ag, HTR5A inv ag, MOR-DOR inv ag, HTR5A ag ctr, m5-HT2A agonist)
COc1cccc(/C(O)=C2/C(=O)C(=O)N(CCN(C)C)C2c2ccc(Br)cc2)c1 (stereo unspecified)	HTR5A ag ctr 10
CC(=O)Nc1sc2c(c1C(c1cccs1)N1CCOCC1)CCCC2 (stereo unspecified)	HTR5A ag ctr 13
N#CC1C(=O)NC(c2ccccc2)=CC1c1ccccc1 (stereo unspecified)	HTR5A inv ag 52, MOR-DOR inv ag 69
Cc1ccc(C(=O)O/N=C(\N)c2ccccn2)cc1	none
CCOC(=O)CNc1nc(Cl)nc(Nc2ccc(Cl)cc2)n1	none
Cc1ccc(C)c(-n2c3nc(=O)[nH]c(=O)c-3cc3cc([N+](=O)[O-])ccc32)c1	none
COc1cccc(C(=O)O/N=C(\N)c2ccc([N+](=O)[O-])cc2)c1OC	HTR5A ag ctr 13
COc1ccc(C(=O)C2(C(=O)NCc3ccccc3)CC(c3ccccn3)=NO2)cc1 (stereo unspecified)	none (no result: MOR-DOR ag, HTR5A inv ag, MOR-DOR inv ag, HTR5A ag ctr, m5-HT2A agonist)
O=C(O)c1cccc(N/N=C(\N=Nc2ccccc2)c2ccccc2)c1	none
Cc1ccc2c(c1)C1CS(=O)(=O)N(C3CCCC3)C(=O)N1C2 (stereo unspecified)	none (no result: MOR-DOR ag, HTR5A inv ag, MOR-DOR inv ag, HTR5A ag ctr, m5-HT2A agonist)
COc1cccc(CNC(=O)C2CCN(c3nnc(N4CCCC4=O)s3)CC2)c1	HTR5A ag ctr 13
COC(=O)[C@]12C[C@H](CC(=O)N3CCSCC3)C(=O)N(Cc3ccc4c(c3)OCO4)C1=C[C@H](COCc1ccccc1)O[C@@H]2C	none (no result: MOR-DOR ag, HTR5A inv ag, MOR-DOR inv ag, HTR5A ag ctr, m5-HT2A agonist)

Screening data: PubChem, The Scripps Research Institute Molecular Screening Center
